38 molecules from PubChem BioAssay (NCATS) can be followed below.

Several values for one entry are separate records, joined by “and”; a condition that tells them apart may be missing. Identical values can stand only once. Results filed as inconclusive are left out. Activity calls are given as the source filed them. Unless noted, the call rests on the fitted dose curve; in most records, active means well fitted curve in the direction sought with a large enough effect; inconclusive means small, poorly fitted or top-dose-only effect, or another doubt; inactive means no such curve, though single readings can be large; an effect the other way counts as inactive or inconclusive.

The nature of one assay: qHTS assay for small molecule agonists of the antioxidant response element (ARE) signaling pathway measured by Nrf2-dependant transcriptional activity (AID 720636; active means well fitted curve in the direction sought with a large enough effect in the repeat runs; an effect the other way counts as inactive or inconclusive;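 further: HepG2 cells with an ARE-driven luciferase reporter; % of control where 0% means no effect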). Particulars: ARE-luc HepG2, Nrf2 luciferase reporter, 16 h; series mostly up to 92.4 µM. The method, boiled down:
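First, ARE-luc HepG2 cells attached for 6 hr at 37 C in 1% dialyzed FBS medium. Next, compound or DMSO was added and incubated 16 hr. Finally, ONE-Glo reagent was added and luminescence measured after 30 min.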
In general terms: In qHTS, concentration-response curves come from the screen itself.
For the molecule `Nc1nc(N)nc(NC2CC2)n1`, the result was inactive. Still for that read-out and setting: for `Nc1ccc([As](=O)(O)O)cc1` the value was “inactive”; for `Clc1ccc(C(c2ccc(Cl)cc2)C(Cl)(Cl)Cl)cc1`, “inactive”; for `[N-]=[N+]=CC(=O)OC[C@H](N)C(=O)O`, “inactive”. With `COP(=S)(OC)Oc1cc(Cl)c(Cl)cc1Cl`, the molecule was called inactive.

Another assay in a line: qHTS assay for small molecule agonists of the antioxidant response element (ARE) signaling pathway measured by Nrf2-dependant transcriptional activity - cell viability counter screen (AID 720653; active means well fitted curve in the direction sought with a large enough effect in the repeat runs; an effect the other way counts as inactive or inconclusive; further: on the % scale 0 is the no-effect control and ±100 the full control effect). The settings on record: ARE-bla HepG2 viability, CellTiter-Glo ATP luminescence, 16 h; hits give low values. A digest of the protocol:
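Cytotoxicity counter screen: intracellular ATP quantified by CellTiter-Glo luminescence in the same ARE-bla HepG2 plates, after 16 h compound exposure and a 2 h beta-lactamase substrate step.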
Take `Nc1nc(N)nc(NC2CC2)n1`: the max response is 14.5% (inactive). Still for that read-out and setting: for `Nc1ccc([As](=O)(O)O)cc1` the value was -9.13% (inactive); for `Clc1ccc(C(c2ccc(Cl)cc2)C(Cl)(Cl)Cl)cc1`, -18.5% (inactive) and -23.5% (inactive); for `[N-]=[N+]=CC(=O)OC[C@H](N)C(=O)O`, -15% (inactive). Still for that read-out and setting: for `COP(=S)(OC)Oc1cc(Cl)c(Cl)cc1Cl` the value was -0.922% (inactive). Same read-out and setting: for `O=C1c2ccccc2C(=O)c2ccccc21` the value was -5.47% (inactive).

The next assay is described as follows: qHTS Assay for Identifying Gametocytocidal Compounds (AID 743244). Further: potency means the concentration at half of the fitted maximal effect.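 On max response: on the % scale 0 is the no-effect control and ±100 the full control effect; actives lower the fluorescent signal which means gametocytes are killed.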 The settings on record: P. falciparum 3D7 stage III-V gametocytes, alamarBlue, 72 h; max response: hits give low values. The method, boiled down: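 Fluorescence at Ex 525/Em 598 nm, recorded 24 h after alamarBlue addition, reports residual metabolic activity of 3D7 gametocytes (stages III–V) following 72 h compound exposure at 37 °C, 5% CO2.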
In the case of `C#C[C@]1(O)CC[C@H]2[C@@H]3CCC4=CC(=O)CC[C@]4(C)[C@H]3CC[C@@]21C`, the max response is 15.4% (inactive) and 2.46% (inactive).

As to `CC(Cc1ccccc1)NCCn1cnc2c1c(=O)n(C)c(=O)n2C` (centres undefined), the max response was -2.49% (inactive). On the same count and under the same terms, for `CN1C(=O)NC(=O)C(C)(C2=CCCCC2)C1=O` (centres undefined) the value was 8.57% (inactive) and 23.3% (inactive). For `CCN(CC)C(=O)[C@@H]1C=C2c3cccc4[nH]cc(c34)C[C@H]2N(C)C1`, the Potency is 63.1 µM (active). For the molecule `Nc1nc(N)nc(NC2CC2)n1`, the max response was -8.01% (inactive). On the same count and under the same terms, for `C=CCC1([C@H](C)CCC)C(=O)NC(=O)NC1=O` the value was -4.95% (inactive). The same measure, in the same setting: for `Clc1ccc(C(c2ccc(Cl)cc2)C(Cl)(Cl)Cl)cc1` the value was 0.742% (inactive).

Take `CC(C)C[C@H]1C(=O)N2CCC[C@H]2[C@]2(O)O[C@](NC(=O)[C@@H]3C=C4c5cccc6[nH]c(Br)c(c56)C[C@H]4N(C)C3)(C(C)C)C(=O)N12`: the Potency is 22.4 µM (active) and 1.26 µM (active). Turning to `C[C@@H](N)[C@@H](O)c1ccccc1`, the max response was 12.7% (inactive). On the same count and under the same terms, for `O=C(Nc1ccc(Br)cc1)c1cc(Br)cc(Br)c1O` the value was 3.6% (inactive); for `CN1C(=O)COc2c(C(=O)NC3CN4CCC3CC4)cc(Cl)cc21` (centres undefined), 4.3% (inactive); for `COc1cc(CCN)cc(OC)c1OC`, 17.2% (inactive).

Turning to `[N-]=[N+]=CC(=O)OC[C@H](N)C(=O)O`, the max response is -0.674% (inactive). On the same count and under the same terms, for `CN1CCC[C@@H]1c1cccnc1` the value was 35% (inactive); for `COc1cccc([C@@]2(O)CCCC[C@@H]2CN(C)C)c1`, 5.95% (inactive); for `CCN(CCO)CCn1c(Cc2ccccc2)nc2c1c(=O)n(C)c(=O)n2C`, 2.54% (inactive).

With `CC(=O)OCC1=C(C(=O)O)N2C(=O)[C@@H](N)[C@H]2SC1`, the max response was -3.04% (inactive). Same read-out and setting: for `COc1cc(CC(C)N)cc(OC)c1OC` (centres undefined) the value was 4.71% (inactive); for `COC(=O)C(Cl)C(=O)OC`, -5.17% (inactive).

For `CCCCCN(C)CCC(O)(P(=O)(O)O)P(=O)(O)O`, the max response is 17.4% (inactive) and 7.96% (inactive). The same measure, in the same setting: for `c1ccc(CN2CCNCC2)cc1` the value was 8.43% (inactive); for `O=C1Nc2ccc(Cl)cc2C(c2ccccc2Cl)=NC1O` (centres undefined), 16.1% (inactive). Consider `O=C(O)c1ccccc1S`, for which the max response was 58.9% (inactive).

Regarding `CNCC(=O)c1ccc(O)c(O)c1`, the max response was 39.9% (inactive). On the same count and under the same terms, for `CC(C)c1c(CN(C)C(C)Cc2ccccc2)n(C)n(-c2ccccc2)c1=O` (centres undefined) the value was 12.8% (inactive); for `O=C1Nc2ccc(Cl)cc2C(c2ccccc2)=NC1O` (centres undefined), 6.98% (inactive) and -4.42% (inactive); for `CCC1(CC)C(=O)C=CNC1=O`, -13.9% (inactive). Still for that read-out and setting: for `CN1C(=O)CC(=O)N(c2ccccc2)c2cc(Cl)ccc21` the value was 16.1% (inactive). The same measure, in the same setting: for `CCc1cc2c(s1)-n1c(C)nnc1CN=C2c1ccccc1Cl` the value was 2.24% (inactive); for `COP(=S)(OC)Oc1cc(Cl)c(Cl)cc1Cl`, -2.95% (inactive) and 7.49% (inactive); for `CCOc1ccc(NS(=O)(=O)c2ccc(N)cc2)nn1`, 42.3% (inactive). With `O=C1c2ccccc2C(=O)c2ccccc21`, the max response was -6.63% (inactive). Still for that read-out and setting: for `CN=C1CN(O)C(c2ccccc2)=c2cc(Cl)ccc2=N1` the value was 7.17% (inactive); for `CC(=O)NC1CCSC1=O` (centres undefined), -2.2% (inactive) and 7.47% (inactive); for `CC(C)=CC1C(C(=O)OCN2C(=O)C3=C(CCCC3)C2=O)C1(C)C` (centres undefined), 1.71% (inactive). Still for that read-out and setting: for `CCC1(c2ccccc2)C(=O)N(COC)C(=O)N(COC)C1=O` the value was -2.08% (inactive); for `O=C1OC(c2ccc(O)c(S(=O)(=O)O)c2)(c2ccc(O)c(S(=O)(=O)O)c2)c2c(Br)c(Br)c(Br)c(Br)c21`, 21% (inactive).

Another assay in a line: qHTS assay for cell viability of the p53RE-bla HCT-116 cell line (AID 743292). Further: nearly all actives have a fitted effect of over 55% in size. Further: potency means the concentration at half of the fitted maximal effect. The settings on record: p53RE-bla HCT-116 viability, ATP luminescence, 16 h; series mostly up to 95 µM. The method, boiled down: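 Quantitative high-throughput format: compounds in DMSO were pinned onto p53RE-bla HCT-116 cells (4,000/well) and incubated 16 h at 37 C. Total intracellular ATP, read by CellTiter-Glo luminescence, reflects viable cell number.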
Regarding `Nc1nc(N)nc(NC2CC2)n1`, the Potency entry is “inactive”. On to `Nc1ccc([As](=O)(O)O)cc1`, for which the Potency entry was “inactive”. On the same count and under the same terms, for `Clc1ccc(C(c2ccc(Cl)cc2)C(Cl)(Cl)Cl)cc1` the value was 50.1 µM (active); for `[N-]=[N+]=CC(=O)OC[C@H](N)C(=O)O`, “inactive”. Still for that read-out and setting: for `COP(=S)(OC)Oc1cc(Cl)c(Cl)cc1Cl` the value was “inactive”; for `O=C1c2ccccc2C(=O)c2ccccc21`, “inactive”.
